In the supplement of paper PMC7366291:
Structures can show the parent of a compound that is named as a salt. ± gives the standard deviation of the averaged measurements.

Each compound was assayed on Danio rerio Tg(wt1b:EGFP) embryo, pronephros (assay: glomerular width (mean of left and right), fold change vs DMSO control; higher = wider glomerulus). Conditions: 25 µM; exposure: 24-48 hpf.
Outline: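 Every feature is expressed as a fold change relative to the averaged DMSO-treated embryos of the same day. The exposure ran from 24 to 48 hpf at 28.5°C, with dechorionated Tg(wt1b:EGFP) zebrafish embryos in HEPES-buffered E3 containing 0.003% PTU, 0.5% DMSO and 25 μM compound. Dorsal pronephros images taken in agarose-filled 96-well plates were reduced to maximum projections, on which 16 reference points were set by hand in Fiji for a macro to compute distances and angles. Values more than 2 SD from the feature mean were not used.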

Row | Structure (SMILES) | glomerular width
1 | CC(C)(C)NC[C@@H](O)COc1cccc2c1CCCC2=O [(+) -Levobunolol hydrochloride] | 0.935 ± 0.054
2 | CC(N)CCCC(C)(C)O (stereo not given) [Heptaminol hydrochloride] | 1 ± 0.044
3 | COc1ccc(C(=O)NCc2ccc(OCCN(C)C)cc2)cc1OC [Itopride] | 0.962 ± 0.017
4 | CC(C)(C)NCC(O)c1cc(O)cc(O)c1 (stereo not given) [Terbutaline hemisulfate] | 1 ± 0.029
5 | CCN(CC)C(=O)N1CCN(C)CC1 [Diethylcarbamazine citrate] | 0.958 ± 0.028

The compounds below were run on Danio rerio Tg(wt1b:EGFP) embryo, pronephros (assay: fraction of imaged embryos annotated as normal kidney; higher = less nephrotoxic; extreme values may be limits of the assay). Conditions: 25 µM; exposure: 24-48 hpf.
Outline: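 Zebrafish embryos carrying Tg(wt1b:EGFP) were dechorionated and exposed to 25 μM compound (0.5% DMSO) between 24 and 48 hpf at 28.5°C. Their pronephroi were imaged by widefield fluorescence, and each embryo was classed by hand from maximum projections. The measure is the fraction of embryos per treatment falling in the normal-kidney category.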

Row | Structure (SMILES) | fraction of imaged embryos annotated as normal kidney
6 | Cc1cnc(C(=O)O)c[n+]1[O-] [Acipimox] | 1
7 | CC(=O)OCC(=O)[C@@]1(O)CC[C@H]2[C@@H]3CCC4=CC(=O)C=C[C@]4(C)[C@@]3(F)[C@@H](O)C[C@@]21C [Isoflupredone acetate] | 0.583
8 | Cc1oncc1C(=O)Nc1ccc(C(F)(F)F)cc1 [Leflunomide] | 0.167
9 | CCOC(=O)[C@H](CCc1ccccc1)N[C@H]1CCc2ccccc2N(CC(=O)O)C1=O [Benazepril hydrochloride] | 0.75
10 | Nc1nc(NC2CC2)c2ncn([C@H]3C=C[C@@H](CO)C3)c2n1 [Abacavir Sulfate] | 0.9
11 | CC(=O)c1ccc2c(c1)N(CCCN(C)C)c1ccccc1S2 [Acetopromazine maleate salt] | 1
12 | Cc1c(-c2ccccc2)oc2c(C(=O)OCCN3CCCCC3)cccc2c1=O [Flavoxate hydrochloride] | 0.75
13 | CCN(CC)CCCC(C)Nc1c2ccc(Cl)cc2nc2ccc(OC)cc12 (stereo not given) [Quinacrine dihydrochloride hydrate] | 0.75
14 | Cn1c([N+](=O)[O-])cnc1COC(N)=O [Ronidazole] | 0.75
15 | CC(C)(C)NCC(O)COc1cccc2c1CC(O)C(O)C2 (stereo not given) [Nadolol] | 0.833
16 | CCn1cc(C(=O)O)c(=O)c2cc(F)c(N3CCN(C)CC3)cc21 [Pefloxacine] | 1
17 | CC(C)(C)NC[C@H](O)c1ccc(O)c(CO)c1 [Levalbuterol hydrochloride] | 0.917
18 | c1ccc2[nH]c(-c3cscn3)nc2c1 [Tiabendazole] | 0.667
19 | Nc1ccc(S(=O)(=O)Nc2nccs2)cc1 [Sulfathiazole] | 0.917
20 | N#Cc1ccc(C(c2ccc(C#N)cc2)n2cncn2)cc1 [Letrozole] | 0.917
21 | CC(C)NNC(=O)c1ccncc1 [Iproniazide phosphate] | 1
22 | O=C(O)c1cc(/N=N/c2ccc(S(=O)(=O)Nc3ccccn3)cc2)ccc1O [Sulfasalazine] | 0.917
23 | CN(C)[C@@H]1C(O)=C(C(N)=O)C(=O)[C@@]2(O)C(O)=C3C(=O)c4c(O)ccc(Cl)c4[C@@](C)(O)[C@H]3C[C@@H]12 [Chlortetracycline hydrochloride] | 0.583
24 | CCOCCn1c(N2CCCN(C)CC2)nc2ccccc21 [Emedastine] | 0.917
25 | C[N+](C)(C)CCOC(N)=O [Carbachol] | 0.667

Row | Structure (SMILES) | fraction of imaged embryos annotated as normal kidney
26 | CCC(=O)O[C@]1(C(=O)SCF)[C@H](C)C[C@H]2[C@@H]3C[C@H](F)C4=CC(=O)C=C[C@]4(C)[C@@]3(F)[C@@H](O)C[C@@]21C [Fluticasone propionate] | 0.0833
27 | O=c1[nH]c(=O)n([C@H]2C[C@H](O)[C@@H](CO)O2)cc1F [Floxuridine] | 0.5
28 | CCCc1nc2c(C)cc(-c3nc4ccccc4n3C)cc2n1Cc1ccc(-c2ccccc2C(=O)O)cc1 [Telmisartan] | 0.75
29 | Cn1c(=O)c2nc[nH]c2n(C)c1=O [Theophylline monohydrate] | 1
30 | CNCCC(Oc1ccc(C(F)(F)F)cc1)c1ccccc1 (stereo not given) [Fluoxetine hydrochloride] | 0.583
31 | CCCNC(=O)NS(=O)(=O)c1ccc(Cl)cc1 [Chlorpropamide] | 0.75
32 | NCC[C@H](O)C(=O)N[C@@H]1C[C@H](N)[C@@H](O[C@H]2O[C@H](CN)[C@@H](O)[C@H](O)[C@H]2O)[C@H](O)[C@H]1O[C@H]1O[C@H](CO)[C@@H](O)[C@H](N)[C@H]1O [Amikacin hydrate] | 0.667
33 | CCCCc1nc(Cl)c(CO)n1Cc1ccc(-c2ccccc2-c2nnn[nH]2)cc1 [Losartan] | 0.75
34 | CCCNC(C)C(=O)Nc1ccccc1C (stereo not given) [Prilocaine hydrochloride] | 0.75
35 | OCCN1CCN(CC/C=C2/c3ccccc3Sc3ccc(Cl)cc32)CC1 [Zuclopenthixol dihydrochloride] | 0.833
36 | CC(=O)SCC(Cc1ccccc1)C(=O)NCC(=O)OCc1ccccc1 (stereo not given) [Racecadotril] | 0.167
37 | CC1=C(C(=O)O)N2C(=O)[C@@H](NC(=O)[C@H](N)c3ccc(O)cc3)[C@H]2SC1 [Cefadroxil] | 0.833
38 | NS(=O)(=O)c1cc(Cl)c(Cl)c(S(N)(=O)=O)c1 [Dichlorphenamide] | 0.727
39 | CCS(=O)(=O)CCn1c([N+](=O)[O-])cnc1C [Tinidazole] | 0.833
40 | O=c1[nH]cc(F)c(=O)[nH]1 [5-fluorouracil] | 0.75
41 | CC(C)(C)NC[C@@H](O)COc1cccc2c1CCCC2=O [(+) -Levobunolol hydrochloride] | 0.75
42 | CC(N)CCCC(C)(C)O (stereo not given) [Heptaminol hydrochloride] | 0.75
43 | COc1ccc(C(=O)NCc2ccc(OCCN(C)C)cc2)cc1OC [Itopride] | 0.8
44 | CC(C)(C)NCC(O)c1cc(O)cc(O)c1 (stereo not given) [Terbutaline hemisulfate] | 0.75
45 | CCN(CC)C(=O)N1CCN(C)CC1 [Diethylcarbamazine citrate] | 0.909
